Active and inactive are the calls of the source. Unless noted, the call rests on the fitted dose curve; in most records, active means well fitted curve in the direction sought with a large enough effect in the repeat runs; inconclusive means weak or mixed curves; inactive means no such curve, though single readings can be large; an effect the other way counts as inactive or inconclusive.
Legend:
[1] = qHTS assay for small molecules that induce genotoxicity in human embryonic kidney cells expressing luciferase-tagged ATAD5 (AID 651632); further: nearly all actives have a fitted effect of over 15% in size; further: potency means the concentration at half of the fitted maximal effect
Procedure, shortened: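 HEK293T cells carrying a luciferase reporter tagged to ATAD5 were exposed to compound or DMSO vehicle for 16 hr at 37C, 5% CO2. Amplite was added, and after 30 min at room temperature luciferase activity was read as a marker of ATAD5 induction.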

[2] = qHTS assay for small molecule agonists of the p53 signaling pathway - cell viability (AID 651633; calls by dose curve; further: nearly all actives have a fitted effect of over 30% in size; further: potency means the concentration at half of the fitted maximal effect)
Procedure, shortened: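 p53RE-bla cells were treated with compound for 16 hours at 37 C. Cytotoxicity was then measured as CellTiter-Glo luminescence after 30 min at room temperature.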

[3] = qHTS assay for small molecule disruptors of the mitochondrial membrane potential - cell viability (AID 720634; calls by dose curve; further: nearly all actives have a fitted effect of over 20% in size; further: potency means the concentration at half of the fitted maximal effect)
Procedure, shortened: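 HepG2 cells seeded overnight at 37 C, then exposed to compound or DMSO for 1 hr at 37 C, 5% CO2. m-MPI dye added, then CellTiter-Glo for 30 min at room temperature; viability read as ATP luminescence.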

[4] = qHTS assay to test for compound auto fluorescence at 590 nm (red) in HepG2 cells (AID 720674)
Procedure, shortened: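 Seeding: 2,000 HepG2 cells/well, MEM/10% FBS, overnight 37 C. Dosing: compound vs DMSO. Incubation: 1 hr, 37 C, 5% CO2. Read: fluorescence 540 ex/590 em, Rose Bengal sodium as red reference.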

[5] = qHTS assay to test for compound auto fluorescence at 535 nm (green) in HepG2 cells (AID 720675)
[6] = qHTS assay to test for compound auto fluorescence at 460 nm (blue) in HEK293 cells (AID 720678)
Procedure, shortened: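 Auto fluorescence in the blue band was quantified as triamterene equivalency. HEK293 cells were seeded at 2,000/well, dosed after a 4-5 hr attachment, and kept overnight at 37C before the 405/460 nm reading.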

[7] = qHTS assay to test for compound auto fluorescence at 590 nm (red) in HEK293 cells (AID 720679)
Procedure, shortened: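 Autofluorescence equivalency to Rose Bengal sodium, 540/590nm, in HEK293 cells exposed overnight to 23 nL compound per well.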

[8] = qHTS assay to test for compound auto fluorescence at 535 nm (green) in HEK293 cells (AID 720680); further: potency means the concentration at half of the fitted maximal effect
[9] = qHTS assay to test for compound auto fluorescence at 460 nm (blue) in HEK293 cell free culture (AID 720681)
Procedure, shortened: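 Compounds were added to cell-free DMEM with 10% FBS and fluorescence read directly. The blue channel used 405 nm excitation and 460 nm emission, with triamterene as the reference fluorophore.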

[10] = qHTS assay to test for compound auto fluorescence at 535 nm (green) in HEK293 cell free culture (AID 720682); further: potency means the concentration at half of the fitted maximal effect
Procedure, shortened: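 Steps: dispense DMEM/10% FBS into empty wells; pin in compound or DMSO; measure fluorescence at 485/535 nm. Values are fluorescein equivalents.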

[11] = qHTS assay to test for compound auto fluorescence at 590 nm (red) in HEK293 cell free culture (AID 720683)
Procedure, shortened: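 Cell-free wells of DMEM with 10% FBS received compound, and intrinsic fluorescence was read at excitation/emission 540/590 nm. Values expressed as equivalence to Rose Bengal sodium.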

[12] = qHTS assay to test for compound auto fluorescence at 590 nm (red) in HepG2 cell free culture (AID 720684)
Procedure, shortened: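 Compound was pinned into wells holding MEM with 10% FBS and no cells, and red fluorescence was read at Ex/Em 540/590 nm. Signal is expressed as auto fluorescence equivalency relative to Rose Bengal sodium.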

[13] = qHTS assay to test for compound auto fluorescence at 460 nm (blue) in HepG2 cell free culture (AID 720685)
Procedure, shortened: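 Compound (23 nL) or DMSO pinned into cell-free MEM with 10% FBS; blue fluorescence read at 405/460 nm excitation/emission, expressed as auto-fluorescence equivalency to triamterene.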

[14] = qHTS assay to test for compound auto fluorescence at 535 nm (green) in HepG2 cell free culture (AID 720686); further: potency means the concentration at half of the fitted maximal effect
[15] = qHTS assay to test for compound auto fluorescence at 460 nm (blue) in HepG2 cells (AID 720687)
Procedure, shortened: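 HepG2 cells in MEM with 10% FBS, attached overnight at 37 C, were exposed to compound or DMSO for 1 hr at 37 C, 5% CO2. Blue fluorescence was read at 405/460 nm, with triamterene as reference fluorophore.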

[16] = target: Glucocorticoid receptor (Homo sapiens) (UniProt P04150); assay: qHTS assay to identify small molecule agonists of the glucocorticoid receptor (GR) signaling pathway (AID 720691; active means well fitted activation curve with a large enough effect in the signal ratio in the repeat runs, not every such curve was filed as active; inconclusive means weak or mixed curves, or effect the other way; inactive means no such curve, though single readings can be large or run the other way; the % refers to the signal ratio; further: potency means the concentration at half of the fitted maximal effect); conditions: GR-bla HeLa, beta-lactamase reporter ratio, 18 h; activation: at 62.4 µM (top of the series)
Procedure, shortened: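 GR-bla HeLa cells (beta-lactamase reporter under glucocorticoid response element) were plated 4 h at 37 C/5% CO2, given compounds in DMSO, and incubated 18 h at 37 C. LiveBLAzer B/G FRET substrate was added for 2 h at room temperature, then fluorescence intensity read.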

[17] = qHTS assay for small molecule disruptors of the mitochondrial membrane potential (AID 720635); further: potency means the concentration at half of the fitted maximal effect
Procedure, shortened: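 HepG2 cells exposed to compound 1 hr at 37C, then Mito-MPS dye 30 min. Ratio read of aggregate (540/590 nm) versus monomer (490/535 nm) fluorescence.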

[18] = target: Glucocorticoid receptor (Homo sapiens) (UniProt P04150); assay: qHTS assay to identify small molecule antagonists of the glucocorticoid receptor (GR) signaling pathway (AID 720692; active means well fitted inhibition curve with a large enough effect in the signal ratio in the repeat runs, not every such curve was filed as active; inconclusive means weak or mixed curves, or effect the other way; inactive means no such curve, though single readings can be large or run the other way; the % refers to the signal ratio; further: potency means the concentration at half of the fitted maximal effect)
Procedure, shortened: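 GR-bla HeLa cells (beta-lactamase reporter under glucocorticoid response element) were pre-plated 4 h at 37 C, treated with compounds plus 5 nM dexamethasone (final) for 18 h, then read by LiveBLAzer B/G FRET fluorescence after 2 h.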

[19] = qHTS assay for small molecules that induce genotoxicity in human embryonic kidney cells expressing luciferase-tagged ATAD5 - cell viability (AID 651634; calls by dose curve; further: nearly all actives have a fitted effect of over 25% in size; further: potency means the concentration at half of the fitted maximal effect)
Procedure, shortened: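 HEK293T cells expressing luciferase-tagged ATAD5 were exposed to compound or DMSO for 15.5 hr at 37C, 5% CO2. Viability was then read as live-cell protease activity by CellTiter-Fluor fluorescence after 30 min at 37C.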

Measured: Potency
Tags describe the fitted curve by direction and shape or compound fluorescence and quenching.

Sequence of Glucocorticoid receptor (Homo sapiens) (P04150 whole entry, looked up): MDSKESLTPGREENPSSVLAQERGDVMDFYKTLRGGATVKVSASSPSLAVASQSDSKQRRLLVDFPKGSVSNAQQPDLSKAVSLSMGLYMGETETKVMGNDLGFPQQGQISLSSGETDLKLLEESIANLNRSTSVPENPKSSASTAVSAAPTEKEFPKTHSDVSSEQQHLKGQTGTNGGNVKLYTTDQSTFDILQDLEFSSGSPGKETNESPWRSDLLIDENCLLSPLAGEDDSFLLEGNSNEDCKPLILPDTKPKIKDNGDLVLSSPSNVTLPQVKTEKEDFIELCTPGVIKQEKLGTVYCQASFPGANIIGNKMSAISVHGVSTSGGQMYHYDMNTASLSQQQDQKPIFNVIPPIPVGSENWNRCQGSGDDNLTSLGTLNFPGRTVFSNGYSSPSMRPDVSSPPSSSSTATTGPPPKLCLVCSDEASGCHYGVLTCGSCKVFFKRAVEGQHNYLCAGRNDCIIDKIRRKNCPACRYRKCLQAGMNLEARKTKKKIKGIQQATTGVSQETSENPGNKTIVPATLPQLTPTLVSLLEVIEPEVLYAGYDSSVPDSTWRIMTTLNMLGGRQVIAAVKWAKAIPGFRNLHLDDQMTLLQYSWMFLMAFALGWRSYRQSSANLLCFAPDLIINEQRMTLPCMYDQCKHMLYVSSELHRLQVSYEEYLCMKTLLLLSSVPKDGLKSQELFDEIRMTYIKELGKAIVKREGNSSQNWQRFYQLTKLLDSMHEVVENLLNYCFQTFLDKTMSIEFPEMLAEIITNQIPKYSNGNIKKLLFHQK

COC(=O)C1=C(C)NC(C)=C(C(=O)O[C@H]2CCN(Cc3ccccc3)C2)[C@H]1c1cccc([N+](=O)[O-])c1
not listed: [17] | [18] | [19]
inactive: all other assays above

N#CC(c1ccc(Cl)cc1)c1c(Cl)cc(-n2ncc(=O)[nH]c2=O)cc1Cl (stereo not drawn)
active: [2] 23.7 µM | [17] 8.41 µM | [18] 23.9 µM
not listed: [16] | [19]
inactive: all other assays above

COC(=O)C1=C(C#N)NC(C)=C(C(=O)OC(C)C)C1c1cccc([N+](=O)[O-])c1 (stereo not drawn)
active: [3] 11.9 µM | [17] 19.7 µM
not listed: [13] | [16] | [18] | [19]
inactive: all other assays above

O=C(O)CN(CC(=O)O)CC1=CC2C(=CC1=O)Oc1cc(O)c(CN(CC(=O)O)CC(=O)O)cc1C21OC(=O)c2ccccc21 (stereo not drawn)
active: [8] 11.2 µM [fluorescent] | [10] 11.2 µM [fluorescent] | [14] 11.2 µM [fluorescent]
inactive: [1] | [2] | [3] | [6] | [9] | [13] | [15]

CCCCCCCCCCCCCCCC(=O)O[C@@H]1CC(C)=C(/C=C/C(C)=C/C=C/C(C)=C/C=C/C=C(C)/C=C/C=C(C)/C=C/C2=C(C)C[C@@H](OC(=O)CCCCCCCCCCCCCCC)CC2(C)C)C(C)(C)C1
active: [18] 12 µM
not listed: [2] | [16]
inactive: all other assays above

Cn1c(O)c(N=NC(N)=S)c2ccccc21
active: [17] 4.95 µM
not listed: [6] | [16] | [18] | [19]
inactive: all other assays above

O=C(CCCN1CCC(n2c(=S)[nH]c3ccccc32)CC1)c1ccc(F)cc1
not listed: [16] | [18] | [19]
inactive: all other assays above

C=C1CC[C@H](O)CC1=C/C=C1\CCC[C@]2(C)[C@@H]([C@H](C)CC[C@@H](O)C(C)(C)O)CC[C@@H]12
active: [2] 21.1 µM | [17] 11.9 µM
not listed: [6] | [16] | [18] | [19]
inactive: all other assays above

C#C[C@]1(O)CC[C@H]2[C@@H]3CCC4=CCCC[C@@H]4[C@H]3C(=C)C[C@@]21CC
active: [17] 21.1 µM
not listed: [2] | [16] | [18]
inactive: all other assays above

COc1ccc(C2NC(=S)N3C(c4ccc(OC)c(OC)c4)NC(=S)N23)cc1OC (stereo not drawn)
not listed: [2] | [16] | [18]
inactive: all other assays above

OCC(S)CS (stereo not drawn)
active: [2] 26.6 µM
not listed: [16] | [18] | [19]
inactive: all other assays above

C[N+]1(C)[C@@H]2CC(OC(=O)C(O)(c3cccs3)c3cccs3)C[C@H]1[C@@H]1O[C@@H]12 (stereo partly drawn)
not listed: [16] | [18] | [19]
inactive: all other assays above

C/C1=C2N=C(/C=C3N=C(/C(C)=C4\[N-][C@@](C)([C@@H]5N=C1[C@](C)(CCC(=O)NCC(C)OP(=O)(O)O[C@H]1[C@@H](O)[C@@H](n6cnc7cc(C)c(C)cc76)O[C@@H]1CO)[C@H]5CC(N)=O)[C@@](C)(CC(N)=O)[C@@H]4CCC(N)=O)[C@@](C)(CC(N)=O)[C@@H]\3CCC(N)=O)C(C)(C)[C@@H]/2CCC(N)=O.CC(=O)O.[Co] (stereo partly drawn)
not listed: [17] | [19]
inactive: all other assays above

CCCCCCCN(CC)CCCC(O)c1ccc(NS(C)(=O)=O)cc1 (stereo not drawn)
not listed: [3] | [5] | [17]
inactive: all other assays above

CCCCC(=O)N(Cc1ccc(-c2ccccc2-c2nn[nH]n2)cc1)[C@@H](C(=O)O)C(C)C
not listed: [3] | [17]
inactive: all other assays above

Cc1ccc(S(=O)(=O)NC(=O)N[C@@H](C)Cc2ccccc2)cc1
not listed: [2] | [16] | [18]
inactive: all other assays above

CC[C@]1(O)CC2CN(CCc3c([nH]c4ccccc34)[C@@](C(=O)OC)(c3cc4c(cc3OC)N(C)[C@H]3[C@@](O)(C(N)=O)[C@H](O)[C@]5(CC)C=CCN6CC[C@]43[C@@H]65)C2)C1 (stereo partly drawn)
active: [1] 3.35 µM | [19] 0.531 µM | [17] 10.6 µM
not listed: [2] | [6] | [18]
inactive: all other assays above

C=C1C(=C/C=C2\CCC[C@]3(C)[C@@H]([C@H](C)CCCC(C)(C)O)CC[C@@H]23)C[C@@H](O)C[C@@H]1O
active: [2] 21.1 µM | [17] 10.6 µM
not listed: [16] | [18] | [19]
inactive: all other assays above

CCCCCCCCCCCCCCCCOCCOCCOCCOCCOCCOCCOCCOCCOCCOCCOCCOCCOCCOCCOCCOCCOCCOCCOCCOCCO
active: [2] 6.68 µM | [17] 23.7 µM
not listed: [3] | [16] | [18] | [19]
inactive: all other assays above

CCC(=O)OCC(=O)[C@@]1(OC(=O)CC)[C@@H](C)C[C@H]2[C@@H]3CCC4=CC(=O)C=C[C@]4(C)[C@@]3(Cl)[C@@H](O)C[C@@]21C
active: [17] 21.1 µM
not listed: [5] | [16] | [18] | [19]
inactive: all other assays above

O=C(Nc1ccc(Br)cc1)c1cc(Br)c(Br)s1
active: [2] 29.8 µM | [3] 3.35 µM | [17] 0.668 µM
not listed: [16] | [18] | [19]
inactive: all other assays above

CN1CCCC(CN2c3ccccc3Sc3ccccc32)C1 (stereo not drawn)
not listed: [5] | [17] | [19]
inactive: all other assays above

CCC[C@@H]1C[C@@H](C(=O)N[C@@H]([C@H]2O[C@H](SC)[C@H](O)[C@@H](O)[C@H]2O)[C@H](C)Cl)N(C)C1
not listed: [2] | [6] | [16] | [18]
inactive: all other assays above

Cc1cc(O)c2c(c1)O[C@@]1(C)CC[C@H]3C(C)(C)CCCC34CO[C@@H]2[C@H]41 (stereo partly drawn)
active: [2] 26.6 µM
not listed: [3] | [16] | [17] | [18] | [19]
inactive: all other assays above

Clc1cc(Cl)c(OCC#CI)cc1Cl
active: [2] 26.6 µM | [3] 9.44 µM | [17] 4.73 µM | [16] 26.8 µM [inconclusive]
not listed: [18] | [19]
inactive: all other assays above

CCC(=O)Oc1ccc2c(c1)CC[C@@H]1[C@@H]2CC[C@]2(C)[C@@H](OC(=O)CC)CC[C@@H]12
active: [18] 4.25 µM
not listed: [2]
inactive: all other assays above

C=CC[C@@H]1/C=C(\C)C[C@H](C)C[C@H](OC)[C@H]2O[C@@](O)(C(=O)C(=O)N3CCCC[C@H]3C(=O)O[C@H](/C(C)=C/[C@@H]3CC[C@@H](O)[C@H](OC)C3)[C@H](C)[C@@H](O)CC1=O)[C@H](C)C[C@@H]2OC
active: [2] 26.6 µM
not listed: [17] | [18] | [19]
inactive: all other assays above

CN[C@@H]1[C@@H](O)[C@@H](O[C@@H]2[C@@H](O)[C@H](OC3OC(CN)=CCC3N)[C@@H](N)C[C@H]2N)OC[C@]1(C)O (stereo partly drawn)
not listed: [2]
inactive: all other assays above

Reference: PubChem BioAssay (Tox21)
